“And” between values parts separate entries of the source, which are not always exact repeats. Identical values can stand only once. A number with no mark means an inactive call. No rule for the calls is given here.
What follows are compounds tested against Pantothenate synthetase (Mycobacterium tuberculosis (strain ATCC 25618 / H37Rv)) (UniProt P9WIL5) (assay: Recombinant Mtb pantothenate synthetase (PanC) inhibitors, coupled enzyme, confirmatory (AID 375;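 also: 0% = full reaction with vehicle and 100% = no enzyme background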)). Details: coupled enzyme assay; at 10 µM, active compounds read high.
Pantothenate synthetase (Mycobacterium tuberculosis (strain ATCC 25618 / H37Rv)), sequence (P9WIL5 whole entry, looked up): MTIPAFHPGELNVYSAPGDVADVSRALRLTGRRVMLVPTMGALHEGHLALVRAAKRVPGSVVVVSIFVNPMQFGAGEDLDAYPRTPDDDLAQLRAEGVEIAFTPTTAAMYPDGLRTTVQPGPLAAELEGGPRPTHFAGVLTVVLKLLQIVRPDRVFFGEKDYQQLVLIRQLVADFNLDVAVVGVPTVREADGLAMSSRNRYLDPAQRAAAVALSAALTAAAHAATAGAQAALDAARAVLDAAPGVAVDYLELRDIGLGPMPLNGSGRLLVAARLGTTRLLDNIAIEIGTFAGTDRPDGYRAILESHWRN
`CCCOc1ccc(C2C(C(=O)c3ccc(C)o3)=C(O)C(=O)N2Cc2cccnc2)cc1` (stereo not given) was tested, and the inhibition was 10%. Compound `O=C(NCC1CCCO1)C1CCCN(S(=O)(=O)c2cccc3nsnc23)C1` (stereo not given) has an inhibition of 4%. Work on `CCc1[nH]nc2c1C(c1ccncc1)C(C#N)=C(N)O2` (stereo not given) yielded an inhibition of 4%. Work on `CCOC(=O)c1ccc(NC(=O)CSc2n[nH]c(-c3ccncc3)n2)cc1` yielded an inhibition of 5%. With `CN1CCN(C(=O)C2(NC(=O)Nc3cccc(F)c3)CCCCC2)CC1` the inhibition was 0%. In the case of `C[C@]12CCC(=O)C=C1CC[C@@H]1[C@@H]2[C@@H](O)C[C@@]2(C)[C@H]1CC[C@]2(O)C(=O)COC(=O)CCC(=O)O`, the inhibition is reported as 0% and 2%. For `COc1cc2c3c(c1)/C(=C1/SC(NC(C)=O)=NC1=O)C(=O)N3C(C)(C)C=C2C`, the inhibition was 0%. Work on `COc1cc(C2c3c(n[nH]c3C)C(=O)N2c2ccc(Br)cc2)ccc1O` (stereo not given) yielded an inhibition of 4%. `Nc1nc(Nc2ccc(Cl)cc2Cl)nc(C(F)(F)F)n1` was tested, and the inhibition was 0%. With `FC(F)(F)c1cc(-c2ccco2)nc(N2CCOCC2)n1` the inhibition was 2%. Compound `C=Cn1c(N2CCOCC2)nc2c1c(=O)[nH]c(=O)n2C` has an inhibition of 16%. With `CCOc1cc(C(=O)N2CCN(c3ccccc3)CC2)cc(OCC)c1OCC` the inhibition was 3%. With `O=C(c1ccco1)N1CCN(/C(=N/S(=O)(=O)c2cccs2)c2ccccc2Cl)CC1` the inhibition was 0%. `CC(C)CCN(C)C1CCN(S(=O)(=O)c2ccc(F)cc2)CC1` showed an inhibition of 0%. Compound `CCOC(=O)CSC1=Nc2ccccc2C2=NC(CC(=O)NCc3cccs3)C(=O)N12` (stereo not given) has an inhibition of 4%. Compound `O=C(c1cc(C2CC2)on1)N1CCN(C(c2ccccc2)c2ccccc2)CC1` has an inhibition of 0%. `CS(=O)(=O)N1CCCC(C(=O)NCCCN2CCc3ccccc3C2)C1` (stereo not given) was tested, and the inhibition was 2%. `Cc1nc(CNS(=O)(=O)c2cccc(F)c2)cs1` showed an inhibition of 0%. `CC(C)(C)NS(=O)(=O)c1ccc(CCC(=O)O)cc1` was tested, and the inhibition was 0%. `CCCC(=O)Nc1ccc2oc(-c3cccnc3)nc2c1` was tested, and the inhibition was 0%. In the case of `CN(C)CCCN1c2ccccc2CCc2ccc(Cl)cc21`, the inhibition is reported as 1%. Work on `CC(C)Cn1c(=O)c(C(=O)Nc2ccccc2S(N)(=O)=O)c(O)c2ccccc21` yielded an inhibition of 0%. `CCN(CC)S(=O)(=O)c1ccc(Cl)c(C(=O)OC)c1` showed an inhibition of 8%. `Cn1nnnc1SCC(=O)NC1CCCCC1` was tested, and the inhibition was 0%. With `O=C(N1CCOCC1)N1CCC(NC(=O)C23CC4CC(CC(C4)C2)C3)CC1` the inhibition was 0%. Compound `O=C(O)c1oc2ccccc2c1-n1cccc1` has an inhibition of 6%. `CCC1CCCCN1CCCNC(=O)c1ccc(CS(=O)(=O)Cc2ccccc2F)o1` (stereo not given) showed an inhibition of 4%. Compound `CN(Cc1ccc(-n2cccn2)cc1)C(=O)c1cnn2c1NC(c1ccco1)CC2C(F)(F)F` (stereo not given) has an inhibition of 0%. For `CCCC1C(C#N)=C(N)Oc2n[nH]c(C(C)(C)C)c21` (stereo not given), the inhibition was 0%. In the case of `COc1ccc(C2CNC(=O)C2)cc1OC1CCCC1` (stereo not given), the inhibition is reported as 1%. Compound `O=S(=O)(c1cc(Cl)ccc1Br)N1CCOCC1` has an inhibition of 0%. Compound `O=C(c1ccc(S(=O)(=O)N2CCOCC2)cc1)N1CCc2ccccc2C1` has an inhibition of 0%. Compound `CC(=O)N1CCN(C(C)=O)C1c1ccccc1` has an inhibition of 2%. With `COc1ccc(C2C(C(C)=O)=C(C)N=c3s/c(=C\c4ccc5c(c4)OCO5)c(=O)n32)c(OC)c1` (stereo not given) the inhibition was 0%. Compound `CCC(Sc1nc2sc(C(=O)OC)c(C)c2c(=O)n1N)C(=O)NCC1CCCO1` (stereo not given) has an inhibition of 4%. `CCCN1C2=C(C(=O)CCC2)C(c2ccc(O)c(Br)c2)C2=C1CCCC2=O` was tested, and the inhibition was 0%. `O=C(NCCCCNC(=O)c1c(F)c(F)c(F)c(F)c1F)c1c(F)c(F)c(F)c(F)c1F` showed an inhibition of 0%. `COc1ccccc1-c1nc(C(F)(F)F)c(OC)o1` gave an inhibition of 0%. Compound `Cc1ccc(-c2ccc(=O)n(CC(=O)NCCCN3CCCCC3C)n2)cc1` (stereo not given) has an inhibition of 0%. Compound `Cc1ccc(S(=O)(=O)N2CCOCC2)cc1C(=O)Nc1ccccn1` has an inhibition of 0%.
